# The list shows a part of the results. Inconclusive results are not listed. Activity calls are given as the source filed them. Calls follow the shape of the dose curve; as a rule, active = well fitted curve in the direction sought with a large enough effect; inconclusive = small, poorly fitted or top-dose-only effect, or another doubt; inactive = no such curve, though single readings can be large; an effect the other way counts as inactive or inconclusive.
# Assays:
# [1] = target: DNA polymerase iota (Homo sapiens) (UniProt Q9UNA4); assay: qHTS for Inhibitors of Polymerase Iota: Confirmatory Assay for Cherry-picked Compounds (AID 720496); conditions: Pol iota primer extension, TAMRA/BHQ fluorescence
# Outline: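 Buffer-only wells, without enzyme, serve as negative control. Test wells hold 10 nM Pol iota preincubated 15 min with compound before 50 nM final fluorogenic DNA substrate is added; signal is read at 0 and 10 min.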
# [2] = target: DNA polymerase kappa (Homo sapiens) (UniProt Q9UBT6); assay: qHTS for Inhibitors of Polymerase Kappa: Confirmatory Assay for Cherry-picked Compounds (AID 720501); conditions: purified Pol-kappa, fluorescent strand-displacement substrate
# Outline: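 Human Pol-kappa, dispensed at 10 nM, was preincubated with compounds for 15 min at room temperature. Reactions were started with primer/template substrate (50 nM final) carrying a TAMRA reporter strand and BHQ-2-quenched template, and fluorescence (ex 525/em 598 nm) was read at 0 and 10 min.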
# [3] = target: DNA polymerase eta (Homo sapiens) (UniProt Q9Y253); assay: qHTS for Inhibitors of Polymerase Eta: Confirmatory Assay for Cherry-picked Compounds (AID 720502); conditions: Pol eta primer extension, TAMRA/BHQ fluorescence, 10 min
# Outline: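 Quenched-fluorescence replication assay: 10 nM Pol eta, 50 nM substrate final, 15 min compound preincubation at room temperature, 10 min kinetic reaction read at 525/598 nm.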
# [4] = target: Bifunctional 3'-5' exonuclease/ATP-dependent helicase WRN (Homo sapiens) (UniProt Q14191); assay: qHTS for Inhibitors of WRN Helicase: Confirmatory Assay for Cherry-picked Compounds. (AID 720497); conditions: WRN helicase DNA unwinding, fluorescence kinetic; series mostly up to 57.1 µM; also: nearly all actives have a fitted effect of over 65% in size
# Outline: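 WRN (20 nM) was preincubated 15 min at RT with compound, then started with 100 nM forked duplex oligonucleotide and 2 mM ATP. Unwinding was read kinetically by red fluorescence (ex 525/em 598 nm), normalized to enzyme-free and uninhibited controls.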
# [5] = target: RecQ-like DNA helicase BLM (Homo sapiens) (UniProt P54132); assay: qHTS for Inhibitors of WRN Helicase: BLM Helicase Counterscreen for WRN Inhibitors (AID 720503); conditions: Recombinant BLM helicase DNA unwinding, red fluorescence; series mostly up to 57.1 µM; also: nearly all actives have a fitted effect of over 60% in size
# Outline: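 1 nM BLM, Tris pH 8.0/NaCl/MgCl2/DTT/Tween-20; cpd preinc 15 min RT; start w/ 100 nM DNA + 2 mM ATP final; fluorescence (ex 525/em 598) two reads 15 min apart; normalized to enzyme-free and DMSO controls.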
# Potency is read from the fitted curve at half-maximal effect.
# DNA polymerase kappa (Homo sapiens), sequence (Q9UBT6 whole entry, looked up): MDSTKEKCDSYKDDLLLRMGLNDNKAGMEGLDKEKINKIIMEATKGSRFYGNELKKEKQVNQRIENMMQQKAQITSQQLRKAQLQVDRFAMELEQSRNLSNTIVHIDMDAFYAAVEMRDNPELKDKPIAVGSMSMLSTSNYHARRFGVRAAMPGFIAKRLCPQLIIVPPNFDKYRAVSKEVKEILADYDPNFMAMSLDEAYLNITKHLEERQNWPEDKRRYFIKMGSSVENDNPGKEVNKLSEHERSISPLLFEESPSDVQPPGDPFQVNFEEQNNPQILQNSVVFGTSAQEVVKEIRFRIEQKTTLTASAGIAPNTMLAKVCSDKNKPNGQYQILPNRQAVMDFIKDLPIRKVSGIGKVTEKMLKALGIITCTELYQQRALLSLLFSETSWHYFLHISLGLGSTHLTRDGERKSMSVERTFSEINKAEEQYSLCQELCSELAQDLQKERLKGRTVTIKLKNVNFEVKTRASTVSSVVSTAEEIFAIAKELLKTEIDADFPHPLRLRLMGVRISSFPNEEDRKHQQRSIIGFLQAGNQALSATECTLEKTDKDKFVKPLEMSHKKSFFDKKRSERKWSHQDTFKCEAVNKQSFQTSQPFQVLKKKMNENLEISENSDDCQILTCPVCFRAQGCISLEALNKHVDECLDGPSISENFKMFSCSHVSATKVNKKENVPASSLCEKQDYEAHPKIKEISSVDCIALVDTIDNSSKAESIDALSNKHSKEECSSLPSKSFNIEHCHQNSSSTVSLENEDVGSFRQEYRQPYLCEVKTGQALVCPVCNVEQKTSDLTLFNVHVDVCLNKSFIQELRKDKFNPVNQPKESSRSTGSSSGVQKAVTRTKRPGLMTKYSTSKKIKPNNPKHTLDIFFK
# DNA polymerase eta (Homo sapiens), sequence (Q9Y253 whole entry, looked up): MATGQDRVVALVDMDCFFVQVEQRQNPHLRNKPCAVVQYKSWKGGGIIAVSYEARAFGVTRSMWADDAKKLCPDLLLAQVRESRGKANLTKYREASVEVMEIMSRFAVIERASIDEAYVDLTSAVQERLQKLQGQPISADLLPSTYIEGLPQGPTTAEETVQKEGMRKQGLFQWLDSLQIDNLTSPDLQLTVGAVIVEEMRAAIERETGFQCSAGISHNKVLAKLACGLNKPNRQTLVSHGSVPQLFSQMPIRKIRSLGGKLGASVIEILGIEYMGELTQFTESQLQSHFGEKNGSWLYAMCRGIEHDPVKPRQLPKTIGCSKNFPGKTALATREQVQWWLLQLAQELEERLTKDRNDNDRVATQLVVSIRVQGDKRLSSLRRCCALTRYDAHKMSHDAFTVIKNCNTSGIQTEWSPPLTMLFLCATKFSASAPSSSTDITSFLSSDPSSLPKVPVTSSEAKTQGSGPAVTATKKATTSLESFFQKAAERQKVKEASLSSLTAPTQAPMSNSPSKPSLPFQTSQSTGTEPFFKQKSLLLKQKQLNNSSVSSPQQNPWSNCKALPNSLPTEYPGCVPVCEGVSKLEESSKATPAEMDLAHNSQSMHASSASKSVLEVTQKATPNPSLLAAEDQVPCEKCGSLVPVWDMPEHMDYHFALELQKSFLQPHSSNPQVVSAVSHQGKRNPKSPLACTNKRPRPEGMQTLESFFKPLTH
# DNA polymerase iota (Homo sapiens), sequence (Q9UNA4 whole entry, looked up): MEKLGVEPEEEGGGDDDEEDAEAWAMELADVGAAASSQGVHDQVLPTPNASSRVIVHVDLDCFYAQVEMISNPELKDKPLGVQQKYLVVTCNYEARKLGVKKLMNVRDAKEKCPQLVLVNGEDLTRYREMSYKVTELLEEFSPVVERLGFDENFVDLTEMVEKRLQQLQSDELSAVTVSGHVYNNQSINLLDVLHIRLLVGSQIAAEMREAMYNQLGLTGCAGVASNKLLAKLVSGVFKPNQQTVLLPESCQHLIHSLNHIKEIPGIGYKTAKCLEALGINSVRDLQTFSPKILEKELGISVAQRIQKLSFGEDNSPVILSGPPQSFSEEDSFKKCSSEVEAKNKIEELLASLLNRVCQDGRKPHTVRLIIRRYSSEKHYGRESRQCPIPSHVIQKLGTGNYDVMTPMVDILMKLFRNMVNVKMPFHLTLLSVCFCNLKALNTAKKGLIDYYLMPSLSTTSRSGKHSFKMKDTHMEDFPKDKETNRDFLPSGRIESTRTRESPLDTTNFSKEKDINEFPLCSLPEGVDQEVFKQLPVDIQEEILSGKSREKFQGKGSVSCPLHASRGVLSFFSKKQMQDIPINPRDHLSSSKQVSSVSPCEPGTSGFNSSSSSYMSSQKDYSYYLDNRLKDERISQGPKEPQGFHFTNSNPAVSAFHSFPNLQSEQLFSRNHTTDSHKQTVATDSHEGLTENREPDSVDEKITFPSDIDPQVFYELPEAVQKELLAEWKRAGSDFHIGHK
# Bifunctional 3'-5' exonuclease/ATP-dependent helicase WRN (Homo sapiens), sequence (Q14191 whole entry, looked up): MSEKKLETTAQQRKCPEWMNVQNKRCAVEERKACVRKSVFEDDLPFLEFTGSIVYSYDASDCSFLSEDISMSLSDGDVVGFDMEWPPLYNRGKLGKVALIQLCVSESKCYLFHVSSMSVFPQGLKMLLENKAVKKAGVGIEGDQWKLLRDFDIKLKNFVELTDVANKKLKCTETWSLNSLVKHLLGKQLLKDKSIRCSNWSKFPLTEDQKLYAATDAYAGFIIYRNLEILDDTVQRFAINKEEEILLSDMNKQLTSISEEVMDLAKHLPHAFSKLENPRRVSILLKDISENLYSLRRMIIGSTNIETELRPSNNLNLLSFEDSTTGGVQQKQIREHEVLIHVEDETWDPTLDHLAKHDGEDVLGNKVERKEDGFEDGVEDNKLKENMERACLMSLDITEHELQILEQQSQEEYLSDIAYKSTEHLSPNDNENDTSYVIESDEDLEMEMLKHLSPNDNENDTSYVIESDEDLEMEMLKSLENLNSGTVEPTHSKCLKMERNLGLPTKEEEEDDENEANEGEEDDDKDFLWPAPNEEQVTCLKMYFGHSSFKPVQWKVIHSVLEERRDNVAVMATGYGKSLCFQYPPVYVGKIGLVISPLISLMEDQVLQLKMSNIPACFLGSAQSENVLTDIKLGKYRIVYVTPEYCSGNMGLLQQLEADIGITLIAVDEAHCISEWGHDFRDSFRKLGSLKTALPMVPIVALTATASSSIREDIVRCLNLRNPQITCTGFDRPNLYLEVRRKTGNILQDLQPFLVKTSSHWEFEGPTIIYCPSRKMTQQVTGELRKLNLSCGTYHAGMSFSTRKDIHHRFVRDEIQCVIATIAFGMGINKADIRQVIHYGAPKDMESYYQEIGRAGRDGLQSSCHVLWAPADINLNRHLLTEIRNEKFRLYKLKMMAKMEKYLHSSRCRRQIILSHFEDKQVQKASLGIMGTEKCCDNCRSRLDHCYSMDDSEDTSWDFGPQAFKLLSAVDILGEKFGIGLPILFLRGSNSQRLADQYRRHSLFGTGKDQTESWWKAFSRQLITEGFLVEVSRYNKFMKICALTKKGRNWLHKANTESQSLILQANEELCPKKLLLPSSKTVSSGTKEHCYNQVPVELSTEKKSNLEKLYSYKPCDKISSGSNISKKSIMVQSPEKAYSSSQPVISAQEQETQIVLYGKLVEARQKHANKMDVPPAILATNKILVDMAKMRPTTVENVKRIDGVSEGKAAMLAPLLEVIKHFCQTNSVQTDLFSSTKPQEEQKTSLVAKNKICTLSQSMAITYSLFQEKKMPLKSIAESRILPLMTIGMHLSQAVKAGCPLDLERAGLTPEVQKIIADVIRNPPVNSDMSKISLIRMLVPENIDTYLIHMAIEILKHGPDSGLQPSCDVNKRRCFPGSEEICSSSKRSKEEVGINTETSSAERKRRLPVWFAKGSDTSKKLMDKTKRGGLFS
smiles,measurement,setting,value
COc1ccc2[nH]c3c(C)c4cc[n+](C)cc4c(C)c3c2c1,Potency,[1],2.99 µM (active)
same,Potency,[2],1.34 µM (active)
same,Potency,[3],9.53 µM (active)
O=C1NN(c2ccccc2)C(=O)/C1=C/c1ccc(-c2cccc(C(=O)O)c2)o1,Potency,[2],16.8 µM (active)
same,Potency,[3],30.1 µM (active)
COc1cccc2c1C(=O)c1c(O)c3c(c(O)c1C2=O)CC(O)(C(C)=NNC(=O)c1ccc(Cl)c(Cl)c1)CC3OC1CC(N)C(O)C(C)O1 (configuration not stated),Potency,[4],1.92 µM (active)
same,Potency,[5],4.29 µM (active)
Cc1cc(/C=C2\SC(=O)N(C)C2=O)c(C)n1-c1cccc(C(=O)O)c1,Potency,[1],47.4 µM (active)
same,Potency,[2],9.47 µM (active)
same,Potency,[3],30.1 µM (active)
Cc1nnc(SCC(=O)Nc2ccc(S(=O)(=O)Nc3ccc(Cl)nn3)cc2)s1,Potency,[3],53.6 µM (active)
O=C(O)C1CCN(c2ccc([N+](=O)[O-])cc2[N+](=O)[O-])CC1,Potency,[2],42.3 µM (active)
O=C(CSc1nc2ccccc2c(=O)[nH]1)Nc1nc(-c2ccc(Br)cc2)cs1,Potency,[1],21.2 µM (active)
same,Potency,[3],75.7 µM (active)
COC(=O)Cc1cc(=O)n(-c2nc3ccccc3s2)[nH]1,Potency,[3],84.9 µM (active)
NC(CSC(c1ccccc1)(c1ccccc1)c1ccc(-c2ccccc2)cc1)C(=O)O (configuration not stated),Potency,[2],67 µM (active)
same,Potency,[3],75.7 µM (active)
COc1cc(/C=C2/C(=O)NN(c3ccc(F)cc3)C2=O)cc([N+](=O)[O-])c1O,Potency,[2],37.7 µM (active)
COc1ccc(CNC(=O)c2nnn(CC(=O)Nc3cc(C)cc(C)c3)c2N)cc1,Potency,[2],47.4 µM (active)
O=C(O)C(c1ccccc1)N1C(=O)/C(=C\c2ccc(-c3cccc(Cl)c3)o2)SC1=S (configuration not stated),Potency,[1],67 µM (active)
same,Potency,[2],29.9 µM (active)
same,Potency,[3],75.7 µM (active)

# Reference: PubChem BioAssay (NCATS)
